Here are results for 65 molecules from PubChem BioAssay AID686979 (National Center for Advancing Translational Sciences (NCATS), 2013).

Out of some 420,000 compounds screened, about 50,000 (12%) were called active. Another 26% or so got no clear call; they are omitted. Calls come from the whole dose curve; as a rule, active = well fitted inhibition curve with a large enough effect; inconclusive = small, poorly fitted or top-dose-only effect; inactive = flat fitted curve, though single readings scatter. What follows is part of a selection rich in actives, with near analogues and random picks from the rest. Where a call stands in place of a potency, no number is given.
Potency is the fitted concentration of half-maximal effect.

The nature of this experiment: qHTS for Inhibitors of human tyrosyl-DNA phosphodiesterase 1 (TDP1): qHTS in cells in presence of CPT. Note: nearly all actives have a fitted effect of over 55% in size. Conditions: chicken DT40 Tdp1-/-;hTDP1 cells + 20 nM CPT, ATP luminescence, 48 h; series mostly up to 46.2 µM. The essentials:
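Chicken DT40 Tdp1-/- cells stably complemented with human TDP1 were seeded at 400 cells/well in medium containing 20 nM camptothecin, exposed to pin-transferred compounds, and grown at 37 °C for at least 48 hr. Viability was read as ATP luminescence.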
`Cc1ccc(S(=O)(=O)NCCC(c2ccccc2)c2ccccc2)cc1C(=O)O`: the Potency result is “inactive”.

In the case of `CN1CCN(CC#CCC2(O)c3ccccc3-c3ccccc32)CC1`, the Potency result is “inactive”. The result for `Cc1nn(C)c(Cl)c1CN1CCC(n2nccc2NC(=O)C2CCCC2)CC1` reads “inactive”; that for `COc1ccc(C2c3ccc(O)cc3Oc3ncn(CCCO)c(=N)c32)cc1OC` (stereo not given), “inactive”. The same measure for `COC(=O)CNS(=O)(=O)c1ccc(Cc2ccc(S(=O)(=O)NCC(=O)OC)cc2)cc1`: “inactive”; for `COc1ccc(-c2nc3n(c(=O)c2C#N)CCS3)c(OC)c1`: “inactive”; for `CCOc1ccc(Nc2nc(Cl)nc(N3CCN(c4ccc(OC)cc4)CC3)n2)cc1`: 18.4 µM (active).

Consider `CC(C)c1c(O)nc(SCCOc2ccc(Cl)cc2)[nH]c1=O`, for which the Potency entry was “inactive”.

As to `Cc1ccc(NC(=O)C(C)OC(=O)C2CC3CCCC(C2)C3=O)cc1S(=O)(=O)N1CCOCC1` (stereo not given), the Potency entry was “inactive”. The same measure for `O=C(Nc1ccn(Cc2ccccc2)n1)c1n[nH]c([N+](=O)[O-])c1Cl`: “inactive”; for `CC1CCCCN1C(=O)Cn1c(=O)oc2cc(S(=O)(=O)N3CCCCC3)ccc21` (stereo not given): “inactive”; for `CC1(C)Cc2nc3sc4c(SCC(=O)NC(c5ccccc5)c5ccccc5)ncnc4c3cc2CO1`: 8.2 µM (active). The same measure for `CC(C)c1ccc(S(=O)(=O)N2CCC3(CC2)OCCO3)cc1`: “inactive”. The same measure for `CC1=C(c2ccc(C)c(C)c2)S(=O)(=O)NC1=NCc1ccccc1Cl`: “inactive”. For `Cc1ccc(Cc2c(-c3ccco3)nc3ccc(Cl)cn23)cc1`, the Potency is 8.2 µM (active). The result for `Nc1nc(NC(=O)/C=C/c2ccc(F)cc2)nn1-c1ccccc1` reads “inactive”; that for `Cc1ccc(Cl)cc1N(C)C(=O)C1CCCN(c2ncnc3onc(-c4ccc(F)cc4)c23)C1` (stereo not given), 7.31 µM (active); that for `CC(C)OCC(O)CN1CCN(C(c2ccccc2)c2ccccc2)CC1` (stereo not given), “inactive”. The result for `COc1cc(C(=O)OCc2cc(=O)n3ccsc3n2)ccc1OC(C)C` reads 23.1 µM (active); that for `O=C(Nc1ccc(Cl)cc1)c1csc([C@@H]2O[C@H](CO)[C@H](O)[C@H](O)[C@H]2O)n1`, “inactive”; that for `CC(C)(C)C(=O)Nc1ccc(C(=O)N/N=C/c2ccccc2OC(=O)c2ccc(Cl)cc2Cl)cc1`, 14.6 µM (active). For the molecule `Cc1oc(-c2cccc(NC(=O)c3ccccc3)c2)nc1CNC(=O)c1cnc2ccccn2c1=O`, the Potency result was “inactive”. For `CCCCNC(=O)OC1CC2CC1[C@H]1CCCCN1C2=O` (stereo not given in full), the Potency entry was “inactive”. The same measure for `Cc1c[n+]([O-])ccc1[N+](=O)[O-]`: “inactive”; for `CCCC[C@@H]1CN=C(N)N1CCc1cccc(F)c1`: 9.2 µM (active). Regarding `Cc1ccc(N2CCN(C3=NC(=O)/C(=C\c4cccs4)S3)CC2)cc1`, the Potency entry is “inactive”. The result for `CCOC(=O)c1c(C)[nH]c(C(=O)OCC(=O)c2ccc(OC)cc2OC)c1C` reads “inactive”.

`O=C(COC(=O)c1ccc(F)cc1)Nc1ccc2c(c1)OCO2`: the Potency result was “inactive”. The result for `Cc1cc(OCC(=O)NCC(O)c2ccccc2)c2c(C)c(C)c(=O)oc2c1` (stereo not given) reads “inactive”. The same measure for `O=C(CCC1CCCN(Cc2ccc(O)c(Cl)c2)C1)NCc1ccccc1F` (stereo not given): “inactive”. For `COc1ccccc1CNC(=O)C1Cc2ccccc2C(=O)O1` (stereo not given), the Potency result was “inactive”. The same measure for `O=C(Cn1ncc2c3ccccc3n(Cc3ccccc3)c2c1=O)NCc1ccccn1`: “inactive”.

For the molecule `Cc1ccsc1/C=N/NC(=O)Cc1cc(=O)[nH][nH]1`, the Potency entry was “inactive”. The same measure for `COc1ccccc1C(=O)N/C(=C/c1ccco1)C(=O)Nc1ccc(C(=O)O)cc1`: “inactive”; for `CCOC(=O)c1ccc(NC(=O)C2CC(=O)N(c3ccc4c(c3)OCCO4)C2)cc1` (stereo not given): “inactive”; for `Cc1ccc(CNC(=O)CCN2C(=O)[C@@H]3Cc4ccccc4CN3C2=O)cc1`: “inactive”. For the molecule `CCC1CCc2c(sc(NC(C)=O)c2C#N)C1` (stereo not given), the Potency result is “inactive”. The result for `CC1(C)S[C@@H]2[C@H](NC(=O)COc3ccccc3)C(=O)N2C1C(=O)OCc1ccccc1` (stereo not given in full) reads “inactive”; that for `O=C(NC(Cc1ccccc1)C(=O)O)/C(=C\c1ccccc1)NC(=O)c1ccco1` (stereo not given), “inactive”. The result for `COc1ccccc1NS(=O)(=O)c1ccc(C(=O)N2CCN(c3ccccc3O)CC2)cc1` reads 18.4 µM (active). The result for `NS(=O)(=O)c1ccc(N2C(=O)C3C4CC(C(Br)C4Br)C3C2=O)cc1` (stereo not given) reads “inactive”; that for `CCCc1nn2c(=O)cc(COC(=O)c3ccc(NC(=O)COc4ccc(F)cc4)cc3)nc2s1`, “inactive”; that for `C/C(=N\NC(=O)c1ccc(CSc2nc(C)cc(C)n2)cc1)C1CCCCC1`, “inactive”. As to `Cc1ccc2[nH]c3c(=O)n(CC(=O)NC(C)C)ncc3c2c1`, the Potency entry was “inactive”. The result for `COc1ccc(C(F)(F)F)cc1N/C=C\c1nnnn1-c1ccc(C)cc1` reads “inactive”; that for `CCn1c(O)c2ccc(C(=O)N=NC(=O)c3cccnc3)cc2c1O`, “inactive”; that for `COC(=O)CSc1snnc1-c1ccc(Cl)c(Cl)c1`, “inactive”. Turning to `CCOC(=O)c1c(NC(=O)c2cc(CC)on2)sc(C(C)=O)c1C`, the Potency result was “inactive”. The same measure for `CCOC(=O)c1ccc(-n2c(CCC(=O)O)ccc2-c2ccccc2)cc1`: “inactive”; for `O=S(=O)(Nc1ccc(OC(F)(F)F)cc1)c1cccc2nonc12`: “inactive”. The same measure for `CC(C)Sc1nc(N)nc2c1ncn2C1OC(CO)C(O)C1O` (stereo not given): “inactive”; for `CCCC1CCC(=NNC(=S)NCCc2ccccc2)CC1` (stereo not given): 16.4 µM (active); for `O=C(O)c1cccc(N=NN2CCCCCC2)c1`: “inactive”. The result for `N#CCc1ccc(NC(=O)c2ccccc2C(=O)Nc2ccc(CC#N)cc2)cc1` reads “inactive”; that for `COc1cc(C)c(CN2CCc3nnc(C(C)NC(=O)c4cccnc4)n3CC2)cc1C` (stereo not given), “inactive”. Take `CCOC(=O)c1c(C)oc(C)c(C(=O)OCC)c1=O`: the Potency entry is “inactive”. The result for `O=C(CCNC(=O)c1ccc(Br)cc1)NCC(c1ccco1)N1CCCCC1` (stereo not given) reads “inactive”; that for `Cc1ccc(S(=O)(=O)N(CC(=O)NCc2ccco2)c2ccccc2C)cc1`, “inactive”; that for `COc1cccc(C=CC(=O)C=CC=Cc2ccccc2)c1`, 20.6 µM (active). For `CCOc1ccc(S(=O)(=O)c2cn(Cc3ccccc3)c3ccc(OCC)cc3c2=O)cc1`, the Potency was 13 µM (active). The same measure for `O=C(Nc1ccccn1)C1CCN(S(=O)(=O)c2ccccc2)CC1`: “inactive”; for `CCn1c(COc2cccc(OC)c2)nnc1SCC(=O)N1CCOCC1`: “inactive”.

Take `Cc1ccnc2nc(C(=O)OCC(=O)N(CC(C)C)CC(C)C)nn12`: the Potency result was “inactive”. The same measure for `Cc1cc(=O)n(CC(=O)Nc2cccc([N+](=O)[O-])c2)c(-n2nc(C)cc2C)n1`: 20.6 µM (active); for `COc1ccc(S(=O)(=O)N(C)C[C@H]2OCc3cnnn3CCCC(=O)N([C@H](C)CO)C[C@H]2C)cc1`: “inactive”.
